VDR inh: inhibitors of human vitamin D receptor | P11473 | VDR-SRC2-3 peptide fluorescence polarization, 2 h | Potency, µM, most hits filed as inhibitors | 400,000 compounds, 0.93% hits | AID 504847
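The screen uses fluorescence polarization to detect compounds that interfere with recruitment of the SRC2-3 coactivator peptide to VDR; plates are read after 2 h at room temperature.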
PI5P4Ka inh: inhibitors of human PI5P4K alpha | P48426 | PI5P4Kalpha enzyme, ADP-Glo luminescence, 60 min; stronger effect = lower value | max response, % | 330,000 compounds, 1.2% hits | AID 652105; active = max response of -50% or lower; inconclusive = between -30% and -50%; inactive = -30% or higher; also: value at the top dose of about 77 µM
Target sequence (P48426 whole entry, looked up): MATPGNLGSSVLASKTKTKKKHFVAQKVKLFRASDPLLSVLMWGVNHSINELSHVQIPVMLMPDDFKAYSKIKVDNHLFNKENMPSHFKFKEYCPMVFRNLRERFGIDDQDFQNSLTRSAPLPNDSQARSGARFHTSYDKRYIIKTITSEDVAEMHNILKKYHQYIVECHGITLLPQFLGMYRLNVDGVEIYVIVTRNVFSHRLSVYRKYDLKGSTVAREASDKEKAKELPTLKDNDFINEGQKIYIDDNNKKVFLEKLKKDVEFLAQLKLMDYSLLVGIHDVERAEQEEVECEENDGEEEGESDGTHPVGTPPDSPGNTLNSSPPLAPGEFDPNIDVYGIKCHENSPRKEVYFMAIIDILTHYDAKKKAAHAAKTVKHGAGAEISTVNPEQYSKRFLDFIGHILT
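qHTS, 1536-well: enzyme/substrate mix, compound by pin tool, 5 microM ATP final; RT 60 min; ADP-Glo reagents 1 (45 min) then 2 (30 min); luminescence.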
Rango complex inh: inhibitors of Rango-importin beta complex formation | Rango CFP/YFP FRET sensor + importin beta, 45 min | 340,000 compounds, 0.031% hits | AID 540263 | Q14974 | Potency, µM (titrated, usually from 92.2 µM); calls by dose curve; also: nearly all actives have a fitted effect of over 15% in size
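FRET biosensor (snurportin 1 IBB flanked by EYFP and cerulean), 50 nM, with compound 5 min, then 0.125 microM importin beta in PBS, 1 mM DTT, 0.02% Tween-20, 0.1% BSA. CFP/YFP ratio read after 45 min at room temperature; pre-read flags interference.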
GCN5L2 inh: inhibitors of human GCN5L2 histone acetyltransferase; GCN5L2 HAT assay, ThioGlo1 CoA-SH fluorescence; Potency, µM (highest dose often 58.9 µM), usual class: inhibitors; 390,000 compounds, 0.21% hits; AID 504327
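GCN5L2 (20 nM) in 50mM HEPES pH 7.5, 0.1mM EDTA, 0.01% Tween-20 preincubated 15 min with compounds at room temperature. Reaction started with H3(1-25) 75uM, acetyl-CoA 70uM, ThioGlo1 50uM; CoA-thiol fluorescence (Ex340/Em540) read at 0 and 20 min.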
PLK1 PBD block: blocks phosphopeptide binding to human PLK1 polo-box domain; P53350; Plk1 PBD binding of FITC phosphopeptide, fluorescence polarization; Potency, µM, actives largely listed as inhibitors; 360,000 compounds, 2.8% hits; AID 720504; also: series mostly up to about 57 µM; nearly all actives have a fitted effect of over 65% in size
Rango release inh: inhibitors of RanGTP-induced Rango-importin beta complex dissociation | O95149+P62826 | Biochemical FRET Rango-importin beta, RanGTP-induced dissociation | Potency, µM (top dose mostly 46.1 µM) | 340,000 compounds, 0.071% hits; calls by dose curve; also: nearly all actives have a fitted effect of over 45% in size
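Compounds sat 5 min at room temperature with 0.1 uM Rango biosensor plus 0.25 uM importin beta, then FRET pre-read. RanGTP-RCC1 (0.6 uM Ran, 2mM GTP, 0.2 uM RCC1) added for 45 min, and the CFP/YFP post-read measured blocked complex dissociation.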
Each line names hits and unclear results; the compound was inactive in the other large screens; ! = not confirmed by another sample. Shown are actives, neighbours in structure and some others; about 3.6% of the full set was active somewhere. Unless noted, calls follow the shape of the dose curve; as a rule, active = well fitted curve in the direction sought with a large enough effect; inconclusive = small, poorly fitted or top-dose-only effect, or another doubt; inactive = no such curve, though single readings can be large; an effect the other way counts as inactive or inconclusive.

CCCOc1ccc(N2C(=O)CC(NCc3ccc(S(N)(=O)=O)cc3)C2=O)cc1 (stereo not drawn)	none
COc1ccccc1N1CCN(CCn2c(=O)c3c(c4ccccc4n3C)n(C)c2=O)CC1	VDR inh 44.7µM! (no result: PI5P4Ka inh, Rango complex inh, PLK1 PBD block, Rango release inh)
NC(=S)NNC(=O)C12CC3CC(CC(C3)C1)C2	PLK1 PBD block 26.7µM
Cc1ccc(/C=C2\SC(N3CCCC3)=NC2=O)cc1	none (no result: VDR inh, PI5P4Ka inh, Rango complex inh, PLK1 PBD block, Rango release inh)
NS(=O)(=O)c1ccc(NS(=O)(=O)c2ccc(C3CNC(=O)C3)cc2)cc1 (stereo not drawn)	VDR inh inconclusive, PLK1 PBD block 30µM
Cc1cccc(NC(=O)C2CCCN(S(=O)(=O)c3cccc4nonc34)C2)c1C (stereo not drawn)	none (no result: PI5P4Ka inh, Rango complex inh, PLK1 PBD block, Rango release inh)
Cc1ccc(OC(=O)c2ccc3nc(C)sc3c2)cc1	VDR inh inconclusive, Rango complex inh inconclusive, PLK1 PBD block 19µM, Rango release inh inconclusive
O=C1Nc2ccccc2C1=Nc1cccc(Cl)c1	none
NC(=O)c1sc(=S)n2c1[nH]c(=O)c1sccc12	PI5P4Ka inh inconclusive, Rango complex inh inconclusive, Rango release inh inconclusive
CSCc1c(C(=O)OCC(=O)c2ccc[nH]2)oc2ccccc12	PI5P4Ka inh -76
CCOc1ccc(NC(=O)CCNS(=O)(=O)c2ccc3c(c2)CC(C)N3C(C)=O)cc1 (stereo not drawn)	VDR inh inconclusive, PI5P4Ka inh inconclusive, PLK1 PBD block 2.99µM
CCOc1ccccc1N(CC(=O)Nc1ccc(OC)c(Cl)c1)S(=O)(=O)c1ccccc1	none (no result: PI5P4Ka inh, Rango complex inh, PLK1 PBD block, Rango release inh)
CC(=O)N1CCC2(CCCN(c3ccccc3)C2)CC1	VDR inh inconclusive (no result: PI5P4Ka inh, Rango complex inh, PLK1 PBD block, Rango release inh)
COC(=O)[C@H](COC(C)(C)C)NC(=O)O[C@@H]1Cc2cc(OC)ccc2O[C@H]1c1cccc(OC)c1	none (no result: PI5P4Ka inh, Rango complex inh, GCN5L2 inh, PLK1 PBD block, Rango release inh)
O=c1c(-c2ccccc2)nc2cnc(N3CCNCC3)nc2n1Cc1ccc(F)cc1	GCN5L2 inh 17.8µM (no result: PI5P4Ka inh, Rango complex inh, PLK1 PBD block, Rango release inh)
C=CCNC(=O)c1cc(Cl)cc(Cl)c1	VDR inh inconclusive, PLK1 PBD block 29.9µM
COc1ccc(-c2c[n+]3c(n2-c2ccccc2)CCCCC3)cc1	PLK1 PBD block 29.9µM
Cc1ccnc(NC(c2ccccn2)c2c(C)[nH]c3ccccc23)c1 (stereo not drawn)	VDR inh inconclusive, PLK1 PBD block 11.9µM
Cc1ccc(N2C(=O)C3C4C=CC(CNC(=S)N5CCN(c6ccccn6)CC5)(O4)C3C2=O)cc1 (stereo not drawn)	VDR inh 79µM
C=CCn1c(CNc2ccccc2)nnc1SCC(=O)N/N=C/c1ccc(O)cc1O	PLK1 PBD block 27µM
CCC(=O)Nc1c(S(=O)(=O)c2ccccc2)c2nc3ccccc3nc2n1C(C)c1ccccc1 (stereo not drawn)	Rango complex inh inconclusive, Rango release inh inconclusive
COc1cc(-n2nnnc2SC)c(OC)cc1Cl	none
CCOC(=O)C(NC(=O)CC)(Nc1ccc(S(=O)(=O)Nc2onc(C)c2C)cc1)C(F)(F)F (stereo not drawn)	PLK1 PBD block 27µM
CSc1cccc(NC(=O)C2CCCN(C(=O)c3cnn(-c4ccc(F)cc4)c3-n3cccc3)C2)c1 (stereo not drawn)	none (no result: PI5P4Ka inh, Rango complex inh, PLK1 PBD block, Rango release inh)
Cc1ccc(S(=O)(=O)NCC(=O)NCC(=O)OCC(=O)N2CC(=O)Nc3ccccc32)cc1C	PLK1 PBD block 17µM
COc1ccccc1NC(=O)CN1C(=O)CC(c2ccc(C)c(C)c2)=Nc2ccccc21	none (no result: PI5P4Ka inh, Rango complex inh, PLK1 PBD block, Rango release inh)
Cn1c(=O)[nH]c(=O)c2c1nc(N1CCOCC1)n2Cc1ccccc1	none (no result: PI5P4Ka inh, Rango complex inh, PLK1 PBD block, Rango release inh)
CC(=O)Oc1cc(-c2coc3cc(OC(C)=O)c(OC(C)=O)c(OC(C)=O)c3c2=O)cc(OC(C)=O)c1OC(C)=O	VDR inh 18µM (no result: PI5P4Ka inh, Rango complex inh, PLK1 PBD block, Rango release inh)
Cc1cc(O)c(C=O)c2c1C(=O)Oc1c(C)c(O)c3c(c1O2)C(O)OC3=O (stereo not drawn)	VDR inh 6.31µM, GCN5L2 inh 35.5µM (no result: PI5P4Ka inh, Rango complex inh, PLK1 PBD block, Rango release inh)
Oc1ccc(/C=N/Nc2ccnc3cc(Cl)ccc23)c(O)c1	none
